From PubChem BioAssay AID1852 (Sanford-Burnham Center for Chemical Genomics, 2009) come the findings set out here.

Each structure is given as a SMILES string. Screen size: about 2,500 compounds; about 1,100 (44%) were called active.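 The calls were made as follows: active = inhibition above 50% at 4 µM in the single-point screen; inactive = inhibition of 50% or less.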 The set was probably picked from earlier hits. Some of the results follow.

This test in a line: TNF-a-driven NF-kB reporter inhibitors, primary screen, selectivity assay for NOD1/NOD2 signaling inhibitor project, cell-based, HEK293T NF-kB-Luc, luminescence (AID 1852). The settings on record: TNF-a induced, 14 h, at 4 µM, active compounds read high.
Regarding `COc1cccc(C(C)NC(=O)Nc2ccccc2Cl)c1` (configuration not stated), the inhibition was 37.3% (inactive).

For `N#CCc1ccc(NC(=O)c2ccc(CN3CCc4ccccc4C3)cc2)cc1`, the inhibition was 58.1% (active).

`CCS(=O)(=O)c1ccc2oc(SCC(=O)NCc3ccccc3)nc2c1`: the inhibition is 36.5% (inactive).

For `CCn1nc(C)c(C(=O)Nc2cc(Oc3cc(C)cc(C)c3)cc([N+](=O)[O-])c2)c1C`, the inhibition was 24.6% (inactive).

Turning to `CCOc1ccc(OCCN2C(=O)NC3(CCCc4ccccc43)C2=O)cc1` (configuration not stated), the inhibition was 18.7% (inactive).

For `O=C(c1ccc(Cl)cc1)C1CCCN(Cc2cnn(-c3ccccc3)c2)C1` (configuration not stated), the inhibition was 5.5% (inactive).

Turning to `N#CC1=C(N)N2C(=C(C#N)C1c1ccc(Br)cc1)Nc1ccccc12` (configuration not stated), the inhibition was 86.9% (active).

Turning to `Oc1c(CN2CCc3ccccc3C2)cc(Cl)c2cccnc12`, the inhibition was 101% (active).

As for `O=C(NC(c1ccc(Cl)cc1)c1c(O)ccc2ccccc12)c1ccccc1` (configuration not stated), the inhibition was 78.3% (active).

Turning to `CS(=O)(=O)N1CCC(C(=O)Nc2cccc(Cl)c2)CC1`, the inhibition is 4.2% (inactive).

In the case of `COc1cccc(NC(=O)CSc2nc3ccccc3c(=O)n2C)c1`, the inhibition is 12.1% (inactive).

Consider `COc1ccc(Nc2nc(N)nc(CCl)n2)cc1`, for which the inhibition was 23.2% (inactive).

In the case of `O=C1/C(=C\c2cc(Cl)c(O)c(Cl)c2)SC(=S)N1Cc1ccccc1`, the inhibition was 82.7% (active).

For the compound `Cc1ccc(NC(=O)C2CCCN(c3ncnc4c3nc3n4CCCCC3)C2)nc1` (configuration not stated), the inhibition is 92.6% (active).

`c1ccc(CC2CCN(c3ncnc4sccc34)CC2)cc1`: the inhibition is 42.7% (inactive).

On to `Cc1oc(-c2ccc(Cl)cc2)nc1CSCC(=O)NC1CCN(Cc2ccccc2)CC1`, for which the inhibition was 47.1% (inactive).

Take `COc1ccc(-c2cn[nH]c2-c2ccc(OCc3ccc(F)cc3)cc2O)cc1OC`: the inhibition is 4.6% (inactive).

With `O=C(NC(=S)N(CCCCO)C1CCCCC1)c1sc2ccccc2c1Cl`, the inhibition is 104% (active).

As to `Cc1ccccc1CS(=O)(=O)c1nnc([C@H](CC(C)C)NC(=O)OC(C)(C)C)o1`, the inhibition was 35% (inactive).

For the compound `Cc1ccc(O)c(C(=O)c2cc(C#N)c3nc4ccccc4n3c2)c1`, the inhibition was 33% (inactive).

Regarding `CCc1ccc(S(=O)(=O)/N=C2\C=C(Nc3ccc(O)cc3)C(=O)c3ccccc32)cc1`, the inhibition is 106% (active).

As for `CCCNC(=O)COC(=O)c1ccccc1C(=O)c1ccc(Cl)c([N+](=O)[O-])c1`, the inhibition was 65.9% (active).

On to `CC(C)c1nc(SCC(=O)Nc2nc3c(s2)CCCC3)c2ccccc2n1`, for which the inhibition was -69.4% (inactive).

Regarding `COc1ccc(N2C(=O)C(Cl)=C(Oc3cccc(OC)c3)C2=O)cc1`, the inhibition was 13% (inactive).

On to `Nc1nn2c(-c3ccccc3)cc(=O)[nH]c2c1N=Nc1ccc(O)cc1`, for which the inhibition is -17.5% (inactive).

For the compound `Cc1sc2ncnc(N3CCN(S(=O)(=O)c4ccc(Br)cc4)CC3)c2c1C`, the inhibition is 29.2% (inactive).

`O=C(Nc1cc(C(F)(F)F)cc(C(F)(F)F)c1)Nc1cnn(-c2ccc([N+](=O)[O-])cc2)c1C(F)(F)F`: the inhibition is 48.5% (inactive).

In the case of `CCC(Cc1ccccc1)NS(=O)(=O)c1ccc2c(c1)NC(=O)C(C)S2` (configuration not stated), the inhibition was -1.2% (inactive).

As to `Oc1[nH]c2ccccc2c1N=Nc1nc(Nc2ccccc2)nc(N2CCOCC2)n1`, the inhibition is 12.6% (inactive).

In the case of `Cc1nonc1C(=O)N/N=C/c1ccc([N+](=O)[O-])o1`, the inhibition was 46% (inactive).

For the compound `COc1cccc(C(=O)Oc2c(Br)cc(Br)cc2/C=N/NC(=O)c2cc(C)[nH]n2)c1`, the inhibition was 71.1% (active).

Turning to `O=C(N/N=C/c1ccccc1O)c1cccc2ccccc12`, the inhibition was 99.3% (active).

With `C/C(=N\NC(=O)c1cc2ccccc2cc1O)c1cc2ccccc2o1`, the inhibition is 105% (active).

As for `CC1(C)C=C2[C@H]3CC[C@@H]4[C@@]5(C)CCC(=O)C(C)(C)[C@@H]5CC[C@@]4(C)[C@]3(C)CC[C@@]2(C(=O)O)CC1`, the inhibition was 1.3% (inactive).

On to `N=C1SCC(=O)N1c1ncc(Cc2cccc(Cl)c2)s1`, for which the inhibition was 101% (active).

As to `O=C(NCc1cc(Br)cc(Br)c1OC(=O)c1ccccc1[N+](=O)[O-])c1ccccc1`, the inhibition is -35.5% (inactive).

Take `COC(=O)c1ccc2c(c1O)C(=O)c1ccccc1C2=O`: the inhibition was -53.2% (inactive).

As for `COc1ccc(NC(=O)Nc2nnc(-c3ccncc3)s2)cc1`, the inhibition is 30% (inactive).

As for `N#Cc1c(NC(=O)CSc2ncn[nH]2)sc2c1CCCC2`, the inhibition is 53.4% (active).

Regarding `Brc1cccc(CSc2nnc(-c3ccncc3)o2)c1`, the inhibition is 44.3% (inactive).

Turning to `C=CCC1(CC=C)CCCN1C(=O)c1cc(COc2cncc(Cl)c2)on1`, the inhibition is 19.5% (inactive).

Take `Cc1c(CCC(=O)O)c(=O)oc2cc(OCc3ccccc3Br)ccc12`: the inhibition is 75.3% (active).

Consider `CS(=O)(=O)c1ccc2nc(NC(=O)CCS(=O)(=O)c3ccccc3)sc2c1`, for which the inhibition is 36.3% (inactive).

For `Cc1sc2ncnc(Sc3nnnn3-c3ccccc3)c2c1C`, the inhibition was 89.8% (active).

Turning to `C/C(=N\NC(=O)c1nnn(-c2nonc2N)c1CN(C)c1ccccc1)c1ccccc1O`, the inhibition was 92.8% (active).

As for `Cc1ccc(Cc2cnc(N3C(=N)SC(C)C3=O)s2)cc1` (configuration not stated), the inhibition is 103% (active).

With `Cc1nn(-c2cc(C(F)(F)F)ccc2Cl)c2nc(C(Cl)(Cl)Cl)[nH]c(=O)c12`, the inhibition is 71.3% (active).

Regarding `O=[N+]([O-])c1cccc(S(=O)(=O)NCc2ccncc2)c1`, the inhibition was 42.3% (inactive).

Turning to `CCOc1ccc(NS(=O)(=O)c2ccc3[nH]c(=O)[nH]c3c2)cc1`, the inhibition is 88.5% (active).

For the compound `Fc1ccc(NC(=S)Nc2nccs2)cc1`, the inhibition was 73.6% (active).

Consider `COc1ccc(-c2c(C(F)(F)F)[nH]n3c(=O)cc(-c4ccccc4)nc23)cc1`, for which the inhibition is 55.7% (active).

For `COc1cccc(-n2nc(C#N)c(Cl)cc2=O)c1`, the inhibition is 45.7% (inactive).

Regarding `CCC1C(=NO)C(CC)C(c2ccccc2)NC1c1ccccc1` (configuration not stated), the inhibition was 32.5% (inactive).

`CN(Cc1nccs1)C(=O)c1cc(COc2cccc3cnccc23)on1`: the inhibition was 66.3% (active).

Turning to `Cc1ccc(OCC(=O)c2cc(C)n(Cc3ccco3)c2C)c([N+](=O)[O-])n1`, the inhibition is 65.1% (active).

For `CN(c1ccccc1)S(=O)(=O)c1ccc(NC(=O)c2nc(S(C)(=O)=O)ncc2Cl)cc1`, the inhibition was 60.4% (active).

With `CCCCCc1ccc(OCCCC[n+]2ccc(C)cc2)c(CCCCC)c1`, the inhibition is 6.6% (inactive).

One may read the inhibition as the change of the read-out against control, counted positive when it falls.
